Laboratory results: the antibiotic and cytotoxicity screens of Wong et al. (2023)
In all, about 39,000 compounds went through this assay and about 500 (1.3%) were called active. Many of the other results were omitted from the sample, so actives are more common in it than they were.

system: S. aureus RN4220; test: growth inhibition call (relative growth <= 0.2); details: 50 µM

Structure (SMILES) | growth inhibition call
S=c1[nH]cc(-c2ccccc2)[nH]1 | active
O=C(C[C@H]1CC[C@@H]2[C@H](COC[C@H](O)CN2C(=O)Nc2cccc(Cl)c2)O1)NCc1ccccc1F | inactive
COc1ccc(S(=O)(=O)N(C)C[C@@H]2Oc3c(NC(=O)NC(C)C)cccc3C(=O)N([C@H](C)CO)C[C@H]2C)cc1 | inactive
O=C(NC1CC1)[C@@H]1c2ccccc2C(=O)N(Cc2cc(F)cc(C(F)(F)F)c2)[C@H]1c1ccc(CO)cc1 | inactive
COc1ccc(CN(C)C[C@@H]2Oc3ccc(NC(=O)Nc4ccc(C(F)(F)F)cc4)cc3CC(=O)N([C@H](C)CO)C[C@@H]2C)cc1 | inactive
C[C@@H]1CN([C@@H](C)CO)C(=O)CCCn2cc(nn2)CO[C@@H]1CN(C)Cc1ccc(C(=O)Nc2ccccc2N)cc1 | inactive
O=C(C[C@H]1CC[C@H]2[C@@H](COC[C@@H](O)CN2S(=O)(=O)c2ccc(Cl)cc2)O1)NCC1CCCCC1 | inactive
C[C@H]1CCCCO[C@H](CN(C)S(=O)(=O)c2ccc(Cl)cc2)[C@@H](C)CN([C@@H](C)CO)C(=O)c2cc(NC(=O)Nc3ccc4c(c3)OCO4)ccc2O1 | inactive
CS(=O)(=O)c1ccc(C(O)C(CO)NC(=O)C(Cl)Cl)cc1 (stereo not drawn) | inactive
CCCCOC(=O)[C@@H](N)CCC(=O)O | inactive
Cc1cc(C(=O)c2cc3cc(Cl)ccc3o2)ccc1Cl | inactive
CC(=O)Oc1ccccc1C(=O)Nc1ncc([N+](=O)[O-])s1 | active
CC(=O)OCC1=C(C(=O)O)N2C(=O)[C@@H](NC(=O)CSc3ccncc3)[C@H]2SC1 | active
CNC(=O)Cn1cc(Br)cn1 | inactive
CC(C)NC(=O)N(C)C[C@@H]1Oc2ccc(NC(=O)Nc3ccc4c(c3)OCO4)cc2CC(=O)N([C@@H](C)CO)C[C@H]1C | inactive
COc1ccc(NC(=O)Nc2ccc3c(c2)C(=O)N([C@@H](C)CO)C[C@@H](C)[C@@H](CN(C)Cc2ccc(Oc4ccccc4)cc2)O3)cc1 | inactive
O=C(N[C@@H](c1ccc(-c2ccccc2)cc1)c1cnccn1)C1CCN(Cc2ccc(Cl)c(Cl)c2)CC1 | inactive
CN(C)c1ccc(O)c2c1C[C@@H]1C[C@@H]3[C@@H](N(C)C)C(=O)C(C(N)=O)=C(O)[C@]3(O)C(=O)[C@H]1C2=O | inactive
Cc1cc(O)c(C(=O)NC(C(=O)NC2C(=O)N3C(C(=O)O)=C(CSc4nnnn4C)CSC23)c2ccc(O)cc2)cn1 (stereo not drawn) | active
C[C@H]1CN([C@@H](C)CO)C(=O)c2cc(C#CCN(C)C)cnc2O[C@@H]1CN(C)Cc1cccc(C(=O)O)c1 | inactive
CN1C(=O)c2cc(NC(=O)C3CCC3)ccc2OC[C@@H]2O[C@H](CC(=O)NCCc3ccncc3)CC[C@@H]21 | inactive
O=C1CN(/N=C/c2ccc([N+](=O)[O-])o2)C(=O)N1 | active
CO[C@@H](CN(C)C(=O)C1CCOCC1)[C@H](C)CN(C(=O)Nc1ccc(C(F)(F)F)cc1)[C@@H](C)CO | active
OC[C@@H]1CCCN1 | inactive
C[C@H](CO)N1C[C@H](C)[C@H](CN(C)S(C)(=O)=O)Oc2ccc(NC(=O)Cn3cnnn3)cc2C1=O | inactive

Structure (SMILES) | growth inhibition call
Cc1ccc(S(=O)(=O)N(C)C[C@@H]2OCCCC[C@H](C)Oc3ccc(NC(=O)c4ccccc4)cc3C(=O)N([C@@H](C)CO)C[C@H]2C)cc1 | inactive
O=C(N[C@H](c1ccc(Cl)cc1)c1cnccn1)C1CCN(Cc2ccc(Oc3ccccc3)cc2)CC1 | active
C[C@H]1CCCCO[C@H](CN(C)C(=O)Nc2ccccc2)[C@@H](C)CN([C@@H](C)CO)C(=O)c2cc(NC(=O)Cc3ccccc3)ccc2O1 | inactive
CC1(C)Cc2c(-c3ccccc3)c(-c3ccc(Cl)cc3)c(CC(=O)O)n2C1 | active
Cc1noc(C)c1NC(=O)Nc1ccc2c(c1)C(=O)N([C@H](C)CO)C[C@H](C)[C@@H](CN(C)C(=O)Nc1ccc(C(F)(F)F)cc1)O2 | inactive
C[C@@H]1CN([C@@H](C)CO)C(=O)c2cc(NC(=O)NC3CCCCC3)ccc2O[C@@H](C)CCCCO[C@H]1CN(C)S(=O)(=O)c1ccccc1 | inactive
C[C@@H]1CN([C@@H](C)CO)C(=O)c2cc(NS(=O)(=O)c3cn(C)cn3)ccc2O[C@@H]1CN(C)S(=O)(=O)c1cccs1 | inactive
CC(C)[C@@H](N)c1nc2ccccc2[nH]1 | inactive
C[C@H](CO)N1C[C@H](C)[C@@H](CN(C)CC2CCCCC2)Oc2ccc(NC(=O)Cn3cnnn3)cc2C1=O | inactive
O=C(Nc1cc(Cl)ccc1Cl)c1cc(Br)ccc1NS(=O)(=O)c1ccc(Cl)c([N+](=O)[O-])c1 | active
Cc1onc(-c2ccccc2)c1C(=O)NC1C(=O)N2C1SC(C)(C)C2C(=O)[O-].[Na+] (stereo not drawn) | active
COc1ccccc1CNC(=O)C[C@H]1CC[C@H]2[C@@H](COC[C@H](O)CN2C(=O)Nc2ccc(Cl)cc2)O1 | active
CS(=O)(=O)N1CCC2(CC1)OCCO2 | inactive
Cc1cc(C)c(-c2ccc(NC(=O)[C@H](Cc3ccc(C(=O)NCCS(=O)(=O)O)cc3)c3ccc(-c4ccc(C(C)(C)C)cc4)cc3)cc2)c(C)c1 | inactive
CO[C@@H]1CN(C)C(=O)c2ccc(NC(=O)Nc3ccc(F)cc3)cc2OC[C@@H](C)N(C(=O)c2ccc(F)cc2)C[C@H]1C | inactive
C[C@@H]1CCCCO[C@H](CN(C)C(=O)NC2CCCCC2)[C@H](C)CN([C@@H](C)CO)C(=O)c2cc(NC(=O)Nc3ccc4c(c3)OCO4)ccc2O1 | inactive
Cc1noc(C)c1NC(=O)Nc1ccc2c(c1)C(=O)N([C@H](C)CO)C[C@@H](C)[C@@H](CN(C)S(=O)(=O)c1ccc(Cl)cc1)OCCCC[C@H](C)O2 | inactive
C[C@H](CO)N1C[C@H](C)[C@H](CN(C)C(=O)Nc2ccccc2)OCCCC[C@H](C)Oc2ccc(NC(=O)Nc3ccc(F)cc3)cc2C1=O | inactive
COc1ccc(C[C@H](N)C(=O)N[C@H]2[C@@H](O)[C@H](n3cnc4c(N(C)C)ncnc43)O[C@@H]2CO)cc1 | active
Cc1ccc(NC(=O)c2ccc(CN3CC[C@H](N(C)C)C3)c(C(F)(F)F)c2)cc1Nc1nccc(-c2cncnc2)n1 | inactive
O=C(N[C@@H](c1ccccc1)c1ccc2ccccc2n1)C1CCN(Cc2ccc(Oc3ccccc3)cc2)CC1 | inactive
O=C(O)c1cc(F)c2nc(N3[C@@H]4CC[C@H]3C[C@@H](OCc3c(-c5ccccc5OC(F)(F)F)noc3C3CC3)C4)sc2c1 | active
COc1ccccc1CNC(=O)C[C@H]1CC[C@@H]2[C@H](COC[C@H](O)CN2C(=O)Nc2ccc(Cl)cc2)O1 | inactive
c1ccc(Nc2nc3c(ccc4ccccc43)s2)cc1 | inactive
C[C@@H]1CCCCO[C@@H](CN(C)C(=O)c2ccncc2)[C@H](C)CN([C@H](C)CO)C(=O)c2cc(NC(=O)C3CCCCC3)ccc2O1 | inactive

Structure (SMILES) | growth inhibition call
COCCOC(=O)N1C(=O)[C@@]2(c3cc(C#CCC(C(=O)OC)C(=O)OC)ccc31)[C@H](C(=O)N1CCCCCCC1)[C@H]1C(=O)O[C@H](c3ccccc3)[C@H](c3ccccc3)N1[C@@H]2c1ccc(O)cc1 | active
C[C@H](CO)N1C[C@H](C)[C@@H](CN(C)Cc2ccc(F)cc2)Oc2ncc(C#Cc3cccnc3)cc2C1=O | inactive
COC(=O)[C@H](Cc1ccc(-n2cc(C(=O)NO)nn2)cc1)N1C[C@](C)(OC)O[C@@H](Cc2ccccc2)[C@H]1/C=C/C1CC1 | inactive
COC(=O)[C@@H]1N2C(=O)[C@@H](N3CC4=C[C@@H](C5CC5)n5c(=O)n(C)c(=O)n5[C@@H]4[C@@H]3[C@@H](O)Cc3ccccc3)[C@H]2SC1(C)C | inactive
CO[C@@]12[C@H](COC(N)=O)C3=C(C(=O)C(C)=C(N)C3=O)N1C[C@@H]1N[C@@H]12 | inactive
COc1ccc(NC(=O)N(C)C[C@@H]2OCCCC[C@H](C)Oc3ccc(NC(=O)C4CCCCC4)cc3C(=O)N([C@H](C)CO)C[C@H]2C)cc1 | inactive
C[C@H]1CN([C@@H](C)CO)C(=O)c2cc(NC(=O)CCCN(C)C)ccc2O[C@@H]1CN(C)C(=O)Nc1ccc(F)cc1 | inactive
CO[C@@]12[C@@H]3N[C@@H]3CN1C1=C(C(=O)C(N)=C(C)C1=O)[C@@H]2COC(N)=O | active
CN(C)CCOC(=O)COc1ccc(Cl)cc1.Cl | inactive
C[C@@H]1CN([C@@H](C)CO)C(=O)c2cc(NC(=O)Nc3ccc(F)cc3)ccc2O[C@@H](C)CCCCO[C@@H]1CN(C)C(=O)NC1CCCCC1 | inactive
C[C@@H]1CCCCO[C@H](CN(C)Cc2ccc(C(F)(F)F)cc2)[C@@H](C)CN([C@@H](C)CO)C(=O)c2cc(NS(=O)(=O)c3ccc(Cl)cc3)ccc2O1 | inactive
CC(C)(C)[S@@+]([O-])N1Cc2cc(C(=O)NCc3ccc4c(c3)OCO4)nc(-c3ccc(-c4ccc(C#N)cc4)cc3)c2[C@H]1CCO | inactive
Cc1noc(C)c1S(=O)(=O)N(C)C[C@@H]1Oc2ccc(NS(C)(=O)=O)cc2CC(=O)N([C@H](C)CO)C[C@H]1C | inactive
COc1ccc(CN(C)C[C@@H]2Oc3ccc(NS(C)(=O)=O)cc3CC(=O)N([C@@H](C)CO)C[C@H]2C)cc1 | inactive
C[C@H]1CN([C@@H](C)CO)C(=O)Cc2cc(NS(=O)(=O)c3ccc(F)cc3)ccc2O[C@@H]1CN(C)S(C)(=O)=O | inactive
O=C(C[C@H]1CC[C@H]2[C@@H](COC[C@H](O)CN2C(=O)Nc2ccc(Cl)c(Cl)c2)O1)NCc1ccc(Cl)c(Cl)c1 | inactive
Cn1nnnc1SCC1=C(C(=O)[O-])N2C(=O)C(NC(=O)C(O)c3ccccc3)C2SC1.[Na+] (stereo not drawn) | active
C[C@@H]1CN([C@@H](C)CO)C(=O)c2cc(NS(=O)(=O)c3ccc(F)cc3)ccc2O[C@H]1CN(C)C(=O)Nc1ccc(C(F)(F)F)cc1 | inactive
CN(C)C1CCN(C(=O)c2cnc(-c3noc4cc(-c5ccccc5C(F)(F)F)ccc34)s2)CC1 | active
C[C@@H]1O[C@@H](O[C@@H]2[C@@H](O)[C@H](OCCc3ccc(O)c(O)c3)O[C@H](CO)[C@H]2OC(=O)/C=C/c2ccc(O)c(O)c2)[C@H](O)[C@H](O)[C@H]1O | inactive
COc1ccc(S(=O)(=O)Nc2ccc3c(c2)CC(=O)N([C@H](C)CO)C[C@H](C)[C@H](CN(C)Cc2ccc(Cl)c(Cl)c2)O3)cc1 | inactive
O=C(C[C@@H]1CC[C@H]2[C@@H](COC[C@@H](O)CN2C(=O)Nc2cc(Cl)cc(Cl)c2)O1)N1CCOCC1 | active
COc1cc(NC(=O)CCN2CCC(OC(=O)Nc3ccccc3-c3ccccc3)CC2)c(Cl)cc1CNC[C@H](O)c1ccc(O)c2nc(O)ccc12 | inactive
